Source: paper PMC4336329 (PLoS ONE, 2015)
The campaign covered roughly 310,000 compounds. About 14,000 (4.5%) showed an effect of 50% or more. Effects have a minus sign here. Shown is part of a subset that was picked to be rich in strong results.

target: human ether-à-go-go-related gene (hERG) potassium channel (human, UniProt Q12809); experiment: primary screen, population patch clamp on CHO cells stably expressing hERG; higher = less effect of the substance
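Note: peak tail current of the secondary pulse compared with the same well before compound.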

Sequence of human ether-à-go-go-related gene (hERG) potassium channel (Q12809 whole entry, looked up): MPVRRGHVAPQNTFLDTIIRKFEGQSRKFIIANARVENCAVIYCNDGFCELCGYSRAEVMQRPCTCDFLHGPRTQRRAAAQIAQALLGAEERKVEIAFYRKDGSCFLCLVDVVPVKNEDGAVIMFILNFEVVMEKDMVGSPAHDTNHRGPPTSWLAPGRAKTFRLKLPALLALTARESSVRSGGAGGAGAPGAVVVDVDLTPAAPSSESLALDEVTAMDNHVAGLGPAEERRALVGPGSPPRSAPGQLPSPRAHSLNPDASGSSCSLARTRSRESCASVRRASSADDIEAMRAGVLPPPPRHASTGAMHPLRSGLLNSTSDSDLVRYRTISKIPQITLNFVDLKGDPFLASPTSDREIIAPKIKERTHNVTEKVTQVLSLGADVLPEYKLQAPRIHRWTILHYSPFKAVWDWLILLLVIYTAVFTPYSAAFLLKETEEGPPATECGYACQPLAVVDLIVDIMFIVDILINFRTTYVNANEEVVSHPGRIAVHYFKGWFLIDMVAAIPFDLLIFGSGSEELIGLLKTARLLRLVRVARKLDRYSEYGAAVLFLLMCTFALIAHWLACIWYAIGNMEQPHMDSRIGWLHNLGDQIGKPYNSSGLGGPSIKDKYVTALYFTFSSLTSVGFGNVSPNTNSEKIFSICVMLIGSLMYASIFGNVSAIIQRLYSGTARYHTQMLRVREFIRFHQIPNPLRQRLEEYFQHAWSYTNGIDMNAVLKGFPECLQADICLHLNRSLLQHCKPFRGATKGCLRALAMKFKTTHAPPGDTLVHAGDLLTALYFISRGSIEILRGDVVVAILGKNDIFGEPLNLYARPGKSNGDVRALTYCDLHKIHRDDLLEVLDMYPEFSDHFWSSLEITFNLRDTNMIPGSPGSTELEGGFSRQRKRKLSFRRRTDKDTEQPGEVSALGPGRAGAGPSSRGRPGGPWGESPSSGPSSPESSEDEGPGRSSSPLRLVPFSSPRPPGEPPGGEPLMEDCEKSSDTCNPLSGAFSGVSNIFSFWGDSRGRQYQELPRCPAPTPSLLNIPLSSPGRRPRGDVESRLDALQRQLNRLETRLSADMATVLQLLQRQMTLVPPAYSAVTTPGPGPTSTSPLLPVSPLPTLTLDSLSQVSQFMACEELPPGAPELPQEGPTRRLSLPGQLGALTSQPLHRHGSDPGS

Structure (SMILES) | hERG current change (%, negative = inhibition) at 10uM
O=C(Nc1cccnc1)/C(N=Nc1ccc(Cl)c(C(F)(F)F)c1)=C(\O)c1ccccc1 | 29.3%
CC(=O)c1cccc(NC(=S)NC(=O)c2cccc(Cl)c2)c1 | -3.58%
O=[N+]([O-])c1cc(Cl)cc(/C=N/NC(=S)Nc2ccc(S(=O)(=O)N3CCOCC3)cc2)c1O | 14.3%
COc1ccc(C2Nc3ccccc3C(=O)N2NS(=O)(=O)c2ccc(C)cc2)c(OC)c1 (stereo not shown) | 3.22%
CCSc1nc2c(c(=O)n(C)c(=O)n2C)n1Cc1ccc(Cl)cc1 | -17.5%
COc1ccccc1CN1CCN(Cc2nc(Cc3ccccc3)no2)CC1 | -36%
COc1cccc(CNC(=O)Cc2c(C(=O)O)[nH]c3ccccc23)c1 | 8.83%
CN(C)CCNC(C(=O)Nc1cc(Cl)cc(Cl)c1)c1ccccc1 (stereo not shown) | -45.6%
Cc1ccsc1CN(C)C(=O)C1CCC(=O)N(CCc2cccc(F)c2)C1 (stereo not shown) | -35.9%
COc1ccccc1NC(=O)CNc1ccc(F)c(Cl)c1 | -11.7%
O=C(COC(=O)C1CCN(C(=O)c2ccc(Cl)cc2)CC1)c1ccco1 | -26.2%
COCCCNC(=O)c1ccc(CS(=O)(=O)c2ccccc2C)o1 | 7.74%
CCc1cc(S(=O)(=O)N2CCN(C(=O)c3ccco3)CC2)ccc1OC | 1.76%
COc1ccc(C(=O)Oc2cc(N)n(S(=O)(=O)c3ccccc3)n2)cc1 | -7.73%
CC(C)Cc1nc(S(=O)(=O)c2ccc(Cl)cc2)c(N2CCOCC2)o1 | -6.14%
CC1(COS(N)(=O)=O)CCCCC1 | 1.76%
Cc1ccc(C2=NN(CC(=O)NCCN(C)C)C(=O)CC2)cc1 | -44.9%
CCOc1cccc(/C=C(/C#N)c2nc3ccccc3[nH]2)c1OCC(=O)O | 14.1%
COc1ccc(CN2CCN(C(=O)Cc3ccccc3)CC2)c(OC)c1 | -31.5%
COC(=O)c1ccc2c(c1)C(C)(C)C(/C=C/c1ccccc1O)=[N+]2C.[I-] | -69.5%
CC(C)CCCC(C)NC(=O)c1cc(S(=O)(=O)N2CCCCC2)ccc1N1CCOCC1 (stereo not shown) | -36.8%
CCCC(=O)Nc1ccc(Cl)c(NC(=O)c2ccc([N+](=O)[O-])cc2Cl)c1 | -51.2%
Cc1cc(C(=O)Nc2ccccc2C)c2ccccc2n1 | 14.1%
Cc1ccc(S(=O)(=O)N(C)C)cc1NC(=O)COC(=O)Cc1ccsc1 | -79%
CCc1nc(-c2ccccc2)cc(=O)[nH]1 | -6.29%
Cc1ccc(CC(=O)Nc2ncc([N+](=O)[O-])s2)cc1 | 32.5%

Structure (SMILES) | hERG current change (%, negative = inhibition) at 10uM
O=C(CCC(=O)N(CC(=O)NC1CCCC1)Cc1ccccc1Cl)Nc1nccs1 | -16.1%
Cc1ccccc1NC(=O)CCc1nnc2ccc(N3CCC4(CC3)OCCO4)nn12 | 8.74%
O=C(/C=C/c1ccc(Cl)c([N+](=O)[O-])c1)c1cccnc1 | -6.3%
Cc1ccc(S(=O)(=O)N2CCN(C)CC2)c(C)c1N(C)S(=O)(=O)c1ccc(Cl)cc1 | -68.7%
CC(C)N(CCn1cnc2c([nH]c3ccccc32)c1=O)C(C)C | -68.1%
O=C(NCCCCCCCCCNC(=O)C(F)(F)F)C(F)(F)F | -4.99%
COc1ccc(-c2ccc(CNCCCN3CCOCC3)o2)cc1Cl.Cl | 6.83%
CCC(=O)c1ccc2ncccc2c1 | 12.2%
COCCN1CN(S(=O)(=O)c2ccc(Cl)cc2)c2nc3ccccc3nc21 | -75.9%
CCCNc1nc2c(c(=O)[nH]c(=O)n2C)n1CCC(C)C | -0.274%
COCCSc1ccccc1C(=O)Nc1ccc2c(c1)OCCO2 | 5.7%
Cc1cc(C)n2cc(CSc3ncn[nH]3)nc2n1 | 0.809%
CCn1nc(C)c(CNC(=O)CC2C(=O)NCCN2Cc2ccc(C)o2)c1C (stereo not shown) | -68.4%
Cc1nn(C)cc1CN(C)C(=O)c1ccc(OC2CCN(Cc3ccccn3)CC2)cc1 | 8.65%
Fc1ccc(NC(=S)Nc2ccccc2OC(F)F)cc1Cl | 9.18%
COc1ccc(N/C(C)=C2/C(=O)C(=O)N(CCO)C2c2ccc(Br)cc2)cc1 (stereo not shown) | -49%
O=C(Cc1ccc(S(=O)(=O)N2CCCC2)s1)N1CCN(c2ccccc2)CC1 | -28.4%
Cn1c(CN2CCCCC2)nc2cc(NS(=O)(=O)c3ccc(Cl)cc3)ccc21 | -62.5%
COCCn1c(SC(C)C(=O)NCC2CCCO2)nc2scc(-c3ccc(F)cc3)c2c1=O (stereo not shown) | -66.5%
COc1ccc(S(=O)(=O)N2CCN(C(=O)COc3ccc(C)c(C)c3)CC2)cc1OC | -37.1%
O=C1c2ccccc2C(=O)N1Cc1nc2ccccc2c(=O)n1Cc1ccco1 | 21.3%
COc1cccc(NC(=S)N(CCCN2CCCC2)Cc2cccn2Cc2ccc(Cl)cc2)c1 | -41.2%
Oc1c(/C=C/C=C/C=Nc2ccccc2)sc(=S)n1Cc1ccccc1 | -5.14%
CCOc1c(C)cnc2c1c(=O)n(Cc1cccc(Cl)c1)c(=O)n2C | -36.1%
CCOC(=O)N1CCN(C(=O)C(NS(=O)(=O)c2cccc3nsnc23)c2ccccc2)CC1 (stereo not shown) | -47.1%
CCc1ccc(CNC(=O)CCC(=O)N2Cc3cccc(OC)c3Oc3ncccc32)cc1 | -75%
